From PubChem BioAssay AID2783 (National Center for Advancing Translational Sciences (NCATS), 2010)
Inconclusive results are not listed. Values without a mark were called inactive. Calls follow the shape of the dose curve; as a rule, active = well fitted inhibition curve with a large enough effect in the polarisation, with a control signal flat (not every such curve was filed as active); inconclusive = small, poorly fitted or top-dose-only effect, or effect the other way, or a change in a side signal; inactive = no such curve, though single readings can be large or run the other way; the % refers to the polarisation. Where a SMILES comes first, the peptide text is derived from it. Bridges are numbered along the chain shown (N, C = ends). [ ]: non-standard residue; d: D form. The star is where a group is joined. ξ: configuration not given here. ξDab(CH2SO3H) = NC(CCNCS(=O)(=O)O)C(=O)O; Heptanoyl(6-Me) = CC(C)CCCCC(=O)*; Dab = NCC[CH](N)C(=O)O
% is scaled to controls: 0 for no effect and ±100 for the full control effect.

The compounds below were run against Menin (Homo sapiens) (UniProt O00255) (assay: Confirmation of Inhibitors Targeting the Menin-MLL Interaction in MLL Related Leukemias: Competition With Fluorescein Labeled MLL-derived Peptide). Settings: Fluorescence polarization, fluorescein-MLL peptide displacement from menin; series mostly up to 100 µM; activity change, negative = inhibition: at the top concentration.
Sequence of Menin (Homo sapiens) (O00255 whole entry, looked up): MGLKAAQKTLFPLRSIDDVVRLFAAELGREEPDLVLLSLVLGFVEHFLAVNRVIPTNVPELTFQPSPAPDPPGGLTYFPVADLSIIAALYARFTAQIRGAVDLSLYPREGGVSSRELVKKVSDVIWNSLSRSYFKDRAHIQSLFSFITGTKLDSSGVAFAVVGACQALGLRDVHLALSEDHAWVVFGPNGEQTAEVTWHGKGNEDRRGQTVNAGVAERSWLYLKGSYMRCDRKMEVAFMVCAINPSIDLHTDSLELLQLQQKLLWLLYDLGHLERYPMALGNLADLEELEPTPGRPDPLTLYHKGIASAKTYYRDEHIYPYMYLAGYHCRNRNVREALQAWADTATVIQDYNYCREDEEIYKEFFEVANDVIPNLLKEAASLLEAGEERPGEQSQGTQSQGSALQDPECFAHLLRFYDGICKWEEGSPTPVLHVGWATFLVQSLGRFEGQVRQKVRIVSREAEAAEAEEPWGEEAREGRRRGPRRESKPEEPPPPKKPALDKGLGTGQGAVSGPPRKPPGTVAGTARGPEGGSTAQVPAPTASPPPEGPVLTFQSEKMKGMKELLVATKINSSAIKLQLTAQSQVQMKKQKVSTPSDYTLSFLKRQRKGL
`O=[N+]([O-])CC(c1ccccc1)P(=O)(c1ccccc1)c1ccccc1` (stereo not drawn) was tested, and the “activity change, negative = inhibition” value was -4.21%. With `C/C(=N\NC(=O)c1nnn(-c2nonc2N)c1C)c1ccc(-c2ccccc2)cc1` the “activity change, negative = inhibition” value was -9.36%. For `CCC(C)C1NC(=O)C(CCNCS(=O)(=O)O)NC(=O)C(NC(=O)C(CCNCS(=O)(=O)O)NC(=O)C(NC(=O)C(CCNCS(=O)(=O)O)NC(=O)CCCCC(C)C)C(C)O)CCNC(=O)C(C(C)O)NC(=O)C(CCNCS(=O)(=O)O)NC(=O)C(CCNCS(=O)(=O)O)NC(=O)C(C(C)CC)NC1=O` (stereo not drawn) ({Heptanoyl(6-Me)}-[ξDab(CH2SO3H)]T[ξDab(CH2SO3H)][Dab][ξDab(CH2SO3H)]II[ξDab(CH2SO3H)][ξDab(CH2SO3H)]T; lactam 4-C; configuration not given here), the “activity change, negative = inhibition” value was -14.6%. In the case of `O=C(CSc1nnnn1-c1ccc(O)cc1)N1N=C(c2ccc3ccccc3c2)CC1c1ccccc1` (stereo not drawn), the “activity change, negative = inhibition” value is reported as -12.2%. In the case of `CCOC(=O)N1CCN(C(=O)c2oc3ccc(S(=O)(=O)N(CC)CC)cc3c2C)CC1`, the “activity change, negative = inhibition” value is reported as -1.38% [at 288 µM]. In the case of `COc1ccc(C2=C(CN(C)C)C(c3ccccc3)c3ccccc3O2)cc1` (stereo not drawn), the “activity change, negative = inhibition” value is reported as -10.7%. In the case of `CC(=O)O[C@H]1CSC[C@H]1NC(=O)c1ccccc1`, the “activity change, negative = inhibition” value is reported as -0.821%. `CCOC(=O)N1CCN(Cc2nnc(-c3ccccc3C)o2)CC1` was tested, and the “activity change, negative = inhibition” value was -11.6%. In the case of `COc1ccc(-c2cc(=O)c3c(O)cc(O)c(-c4cc(-c5cc(=O)c6c(O)cc(OC)cc6o5)ccc4OC)c3o2)cc1`, the “activity change, negative = inhibition” value is reported as -8.17%. With `COc1ccc(CCNCc2cc(C)n(-c3ccc(OC)cc3)c2C)cc1` the “activity change, negative = inhibition” value was -0.328%. For `CCCn1c(C2CCCN2c2nc(C)cs2)nc2cc(Cl)c(Cl)cc21` (stereo not drawn), the “activity change, negative = inhibition” value was 5.5%. With `COc1ccc(NC(=O)N2CC[C@@]3(CCCN(C(=O)c4csnn4)C3)C2)cc1` the “activity change, negative = inhibition” value was -0.89%. In the case of `Cc1ccc(S(=O)(=O)c2cc(OC(=O)c3ccco3)ccc2OC(=O)c2ccco2)cc1`, the “activity change, negative = inhibition” value is reported as -3.07%. In the case of `CCCN(CCC)CCCNC(=O)c1cc2c(=O)[nH]c3ccccc3c2s1`, the “activity change, negative = inhibition” value is reported as -12%. In the case of `O=C(c1cc2c(=O)n3ccccc3nc2s1)N1CCOCC1`, the “activity change, negative = inhibition” value is reported as -2.44% [at 288 µM]. For `C=C(C)[C@@H]1CC=C(CN2CCN(Cc3ccccc3)CC2)CC1`, the “activity change, negative = inhibition” value was -13.5%. For `COc1ccc(NC(=O)NC2(C(=O)N3CCOCC3)CCCCC2)cc1`, the “activity change, negative = inhibition” value was 1.56%. In the case of `CN1[C@H](CC(=O)c2ccccc2)CCC[C@H]1C[C@@H](O)c1ccccc1`, the “activity change, negative = inhibition” value is reported as -0.812% [at 288 µM]. With `Cc1c(F)cccc1NS(=O)(=O)c1ccc2c(c1)c(C)cc(=O)n2C` the “activity change, negative = inhibition” value was -15.3%. `COc1cc(OC)cc(C(=O)N/N=C/c2ccc(OC)c(COc3ccc4ccccc4c3)c2)c1` was tested, and the “activity change, negative = inhibition” value was -9.2%. In the case of `COc1cc(NC(=O)c2cccnc2)c(OC)cc1NC(=O)c1ccc(Br)cc1`, the “activity change, negative = inhibition” value is reported as 2.22%. `Cc1ccc(/C=C2\SC(=S)N(CC(=O)Nc3ncc(Cc4ccccc4Cl)s3)C2=O)cc1` was tested, and the “activity change, negative = inhibition” value was 30.8% [at 288 µM]. With `O=C(C1=C(O)C(=O)N(CCN2CCOCC2)C1c1cccc(Br)c1)c1cccs1` (stereo not drawn) the “activity change, negative = inhibition” value was 1.3% [at 288 µM]. `Cc1ccc(NC(=O)CN(C)C(=O)COc2cccc3cccnc23)cc1` was tested, and the “activity change, negative = inhibition” value was -2.27% [at 288 µM]. For `O=c1oc2c(O)c(O)cc3c(=O)oc4c(O)c(O)cc1c4c23`, the “activity change, negative = inhibition” value was -10.6%. `Cc1cc2ncn(-c3ncnc4sc5c(c34)CCC(C)C5)c2cc1C` (stereo not drawn) was tested, and the “activity change, negative = inhibition” value was -18.4%. For `Cc1cnc(NC(=O)C2C(=O)c3ccccc3S(=O)(=O)N2C)s1` (stereo not drawn), the “activity change, negative = inhibition” value was 6.66% [at 288 µM]. In the case of `O=C(NC1CCN(c2ncccn2)CC1)c1c(F)cccc1F`, the “activity change, negative = inhibition” value is reported as -2.68% [at 288 µM]. `COC(CSc1nc(N)c2c3c(sc2n1)CN(C)CC3)OC` was tested, and the “activity change, negative = inhibition” value was -18.1%. In the case of `COc1ccc(CNC(=O)C(c2ccc(O)cc2)N(Cc2ccco2)C(=O)c2snc(C(N)=O)c2N)cc1` (stereo not drawn), the “activity change, negative = inhibition” value is reported as -21.4%. In the case of `CN(C)CCCNCC(=O)c1c(-c2ccccc2)n(C)c2ccccc12`, the “activity change, negative = inhibition” value is reported as -0.739%. In the case of `CCCN(CCC)CCCNC(=S)Nc1ccc2nc(N3CCCC3)cc(C)c2c1`, the “activity change, negative = inhibition” value is reported as -6.49%. `CCOC(=O)Cn1c2ccccc2n2nc(CCC(=O)O)c(=O)nc12` was tested, and the “activity change, negative = inhibition” value was -2.55%.
